About 83,000 compounds went through this panel and 20% of them were active in at least one assay; those are over-represented in the sample as a whole.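 Note: values are percent growth. 100 is the growth of untreated cells, values between 100 and 0 indicate rising inhibition; between -100 and 0 indicates cell death.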 A number with no mark means an inactive call. Active and inactive are the calls of the source. The calls were made as follows: active = growth percent below 10; inactive = the rest.
Tests used:
Test in all cases: NCI-60 one-dose screen, 48 h (100 = growth as untreated, 0 = no growth, -100 = all killed)
Conditions in all cases: 10 µM unless noted
NCI-H226 lung = test system: NCI-H226 lung
NCI-H322M lung = test system: NCI-H322M lung
HOP-62 NSCLC = test system: HOP-62 NSCLC
NCI-H460 lung = test system: NCI-H460 lung
HOP-92 NSCLC = test system: HOP-92 NSCLC
NCI-H522 lung = test system: NCI-H522 lung
A549/ATCC NSCLC = test system: A549/ATCC NSCLC
786-0 renal = test system: 786-0 renal
COLO 205 colon = test system: COLO 205 colon

SMILES	growth (NCI-H226 lung)	growth (NCI-H322M lung)	growth (HOP-62 NSCLC)	growth (NCI-H460 lung)	growth (HOP-92 NSCLC)	growth (NCI-H522 lung)	growth (A549/ATCC NSCLC)	growth (786-0 renal)	growth (COLO 205 colon)
CNC(=O)c1cc(Oc2cccc3nc(NC(=O)Nc4cc(C(F)(F)F)cc(C(F)(F)F)c4)ccc23)ccn1	43.1%	25.5%	6.73% (active)	34.9%	-23.7% (active)	24.3%	18.6%	-35.6% (active)	53.9%
Cc1cc(C)c(O)c(CNCCCCCCNCc2cc(C)cc(C)c2O)c1	81.6%	-12.6% (active)	17.6%	-62.6% (active)	12.1%	-13% (active)	32%	54.5%	-72.8% (active)
O=c1[nH]c(CN2CCN(c3cccc(Cl)c3)CC2)nc2cc(Cl)ccc12	87.6%	113%	89.7%	104%	105%		88.9%	90%	106%
C#C[C@]1(O)CC[C@H]2[C@@H]3CC=C4c5nc(Nc6ncccn6)sc5CC[C@]4(C)[C@H]3CC[C@@]21C	68.8%	74.3%	38.3%	31.2%	52.2%	81%	43.4%	-45.2% (active)	92.4%
COc1ccc2nc3cc(Cl)ccc3c(Nc3ccc(O)cc3)c2c1	74.4%	90.5%	68.8%	23.1%	78.9%	72.5%	46.6%	84%	76.8%
CC(C)(C)c1cc(C(=O)Nc2cc3ccccc3cc2C(=O)NCCN)cc(C(C)(C)C)c1	-51.9% (active)	-78.3% (active)	-80.8% (active)	-70.4% (active)	-70.3% (active)	-47.3% (active)	-60.7% (active)	-92% (active)	-80.9% (active)
O=c1[nH]cnc2c1ccn2C1OC(CO)C(O)C1O (stereo unspecified)	75.1%	64.6%	76.5%	49.4%	8.49% (active)	61%	84.4%	58.9%	66.8%
Clc1ccccc1/C=N\Nc1ccccn1	80.8%	111%	83.8%	99.2%	83.9%	91.7%	93.6%	113%	95.7%
N#C/C(=C(/O)CCCO)c1nc2ccccc2c(=O)[nH]1	93.7%	105%	99%	111%	84.9%	95%	95.3%	102%	130%
COc1cc(-c2cc(-c3ccc(Nc4ncnc5cc(Cl)ccc45)cc3)nc(N3CCCCC3)n2)cc(OC)c1OC	99.3%	95.5%	84.7%	94.7%	92%	75.3%	84.7%	98.9%	110%
O=C1CN(Cc2ccc(C(=O)NO)cc2)C(=O)[C@@H](Cc2ccccc2)N1	104%	102%	102%	103%	102%	98.2%	96.4%	95.8%	114%
CCCCCCCCN(CCCCCCCC)CC(O)c1ccc(Cl)c(C)c1Cl (stereo unspecified)	94.4%	81.8%	89.3%	72.8%	71.2%	65.6%	78%	91.7%	60.5%
O=C(Nc1ccccc1)Nc1ccc(C(=O)/C=C/c2ccc(N3CCCC3)cc2)cc1	78%	83.2%	63%	78.7%	73.8%	31.7%	75.5%	93.9%	66.6%
CC(C)CCSC1=CC(=O)c2ccccc2C1=O	69.6%	79.6%	78.4%	103%	-74.5% (active)	-68.9% (active)	79.7%	90.6%	132%
CCc1ccc(-c2ccc(COc3ccc(CC4SC(=O)NC4=O)cc3)cc2)cc1 (stereo unspecified)	84.5%	89.8%	84.5%	79.3%	60.7%	45.5%	64.8%	78.1%	99.9%
CC(=O)CC(=O)SC1=NCCS1		113%	123%	106%	101%	95.8%	87.6%	109%	109%
COc1cc(NN=C(c2ccc(O)cc2)c2ccc(O)cc2)c([N+](=O)[O-])cc1[N+](=O)[O-]	110%	94.3%	-1.66% (active)	1.73% (active)	70.2%	-49.9% (active)	-5.34% (active)	-29.5% (active)	12.7%
COc1ccc(N(c2nc(-c3ccc([N+](=O)[O-])cc3)cs2)C(C)C)cc1	76.3%	83.1%	84.8%	84.1%	74.3%	67.8%	85.3%	88.4%	108%
CC/C=C(\C)C(CCC)(CN=O)C(=O)OCC (stereo unspecified)	109%	107%	93%	114%	102%	92.8%	85.8%	104%	104%
Cc1nn(-c2ccccc2)c(N2CCOCC2)c1-c1nc2ccc([N+](=O)[O-])cc2[nH]1	111%	93.2%	128%	99.5%	117%	80.5%	94%	107%	124%
O=C(CSc1nccc(Nc2ccc(S(=O)(=O)Nc3ccccn3)cc2)n1)c1ccc(Cl)cc1	89%	104%	83.5%	104%	92.8%	75.4%	105%	102%	110%
O=C(Nc1cc(-c2cccnc2)nc(NCCCN2CCOCC2)n1)c1cc(Br)cc(C(F)(F)F)c1	73.8%	58.2%	69.4%	56%	34.6%	60.2%	67.9%	51.8%	1.11% (active)

— PubChem BioAssay (NCI)
